The source of these data is PubChem BioAssay AID1063 (University of Pittsburgh Molecular Library Screening Center, 2008).

The campaign covered roughly 200,000 compounds. About 18,000 (9%) were called active. The sample holds actives, similar compounds and a random draw of the others, so the mix is not that of the screen. No stated cut-off is given here; in the data, active means inhibition above about 50%; inactive means the rest.

The test in a line: antileishmanial activity against promastigotes – primary screen (AID 1063).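 Further: promastigotes grown with compound for 44 hours at 28 °C.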 Conditions: Leishmania major promastigotes, resazurin fluorescence viability; at 10 µM; active compounds read high.
Broadly, the inhibition is the change of the read-out against control, counted positive when it falls. In the case of `Cc1ccsc1C(=O)N/N=C/c1ccc([N+](=O)[O-])cc1`, the inhibition is -8.42% (inactive).

Consider `N#Cc1ccc(N2Cc3ccccc3/C2=N/C(=O)Nc2ccc(Cl)cc2)cc1`, for which the inhibition was 71.6% (active).

In the case of `CCCCS(=O)c1snnc1C` (stereo not drawn), the inhibition is -4.06% (inactive).

Regarding `OC(COc1ccc(CN2CCSCC2)cc1)CN1CCCCC1` (stereo not drawn), the inhibition is 19% (inactive).

Consider `O=C(Cc1cccs1)Nc1nnc(C2CC2)s1`, for which the inhibition was -7.6% (inactive).

For `CCOC(=O)C1=C(C)N=C2c3ccccc3C(=O)C2C1c1ccc(Br)cc1` (stereo not drawn), the inhibition was 99.4% (active).

Take `N=C1C(c2nc3ccccc3[nH]2)=C(O)CN1NC(=O)c1c[nH]c2ccccc12`: the inhibition was -3.91% (inactive).

On to `CC1(C)CC(CC(=O)O)C(=O)O1` (stereo not drawn), for which the inhibition was -2.75% (inactive).

`COc1ccccc1N(C)S(=O)(=O)c1ccc(C(=O)N2CCC(C(N)=O)CC2)cc1`: the inhibition was 3.34% (inactive).

Consider `COc1ccc(NC(=S)Nc2ccc(S(N)(=O)=O)cc2)c(C)c1`, for which the inhibition is 5.95% (inactive).

With `Cc1nc(C)c(C(=O)N(c2ccc(C)c(C)c2)C(C(=O)NCc2ccco2)c2ccccc2)s1` (stereo not drawn), the inhibition is -1.53% (inactive).

In the case of `CC1CCCN(CC(O)COCc2ccccc2)C1` (stereo not drawn), the inhibition was 11% (inactive).

As to `Cc1cccc(N(C(=O)Cc2cccs2)C(C(=O)NCc2ccco2)c2ccncc2)c1` (stereo not drawn), the inhibition is 6.9% (inactive).

For the compound `CC1(C)C2CCC1(C)C(OC(=O)c1ccc(O)cc1)C2` (stereo not drawn), the inhibition was 14.5% (inactive).

In the case of `O=C(NCc1cccnc1)c1cccc(-c2cc3ccccc3oc2=O)c1`, the inhibition was 3.42% (inactive).

On to `Cc1ccccc1-n1nc(SCC(=O)O)sc1=S`, for which the inhibition is -4.01% (inactive).

As for `CCOc1cc(/C=N/O)ccc1OCc1ccccc1F`, the inhibition is -1.85% (inactive).

As for `CC(=O)Nc1ccccc1OC(C)C(=O)N1CCC(C)CC1` (stereo not drawn), the inhibition is -5.19% (inactive).

Turning to `COc1ccccc1NC(=S)N1CCC(NC(=O)C23CC4CC(CC(C4)C2)C3)CC1`, the inhibition is 94.4% (active).

For `CC(C)(C)C(=O)Nc1ccc(C(=O)N/N=C/c2ccccc2OC(=O)c2ccc(Cl)cc2Cl)cc1`, the inhibition was 40.8% (inactive).

In the case of `CC1=C/C(=N\S(=O)(=O)c2ccccc2)C(C(C)C)=CC1=O`, the inhibition is -0.21% (inactive).

On to `CCOC(=O)c1cc(-c2ccc(F)cc2)n(CC(=O)NCc2ccccn2)c1C`, for which the inhibition is 3.59% (inactive).

`CSc1ncccc1C(=O)NC1CCCCCC1`: the inhibition was -1.57% (inactive).

For the compound `COC(=O)c1c(NC(=O)CN2C(=O)NC(CCc3ccccc3)C2=O)sc2c1CCCCC2` (stereo not drawn), the inhibition is 28.1% (inactive).

Consider `CN(C)c1ccc(C=NCCc2ccc(S(N)(=O)=O)cc2)cc1`, for which the inhibition was 3.91% (inactive).

In the case of `Nc1ccc(Cl)c(S(=O)(=O)Nc2ccccc2Cl)c1`, the inhibition was 1.56% (inactive).

Consider `CC(=O)Nc1ccc(S(=O)(=O)Nc2ccc(-c3ccc4nnc(C)n4n3)cc2)cc1`, for which the inhibition was -6.31% (inactive).

For `Cc1ccc(COc2ccc(C(=O)NN)cc2)cc1`, the inhibition was -1.34% (inactive).

Take `O=C(Nc1ccc2c(c1)OCCO2)c1ccc(Cl)c(S(=O)(=O)N2CCCCC2)c1`: the inhibition is -0.95% (inactive).

With `O=C(Cc1cccs1)N1CCCC(c2nc(-c3ccc(S(=O)(=O)N4CCCC4)cc3)no2)C1` (stereo not drawn), the inhibition is 95.1% (active).

For the compound `CCOC(=O)CSc1ccccn1`, the inhibition was -7.49% (inactive).

As for `Cc1ccc(S(=O)(=O)N(NC2=NS(=O)(=O)c3ccccc32)C(=O)c2ccccc2)cc1`, the inhibition was 53% (active).

Regarding `CCOc1ccc(-c2nnc(-c3ccco3)o2)cc1`, the inhibition was 2.35% (inactive).

Consider `CCN1CCN(C(=O)CCN2C(=O)c3ccccc3C2=O)CC1`, for which the inhibition was 4.9% (inactive).

Take `COn1c(-c2ccc(Cl)cc2Cl)nc2ncccc21`: the inhibition is -6.75% (inactive).

For the compound `COc1ccc(/C=C/C(=O)c2cc(Br)ccc(=O)c2O)cc1`, the inhibition is -3.91% (inactive).

For the compound `Cc1ccc(-n2c(SCC(=O)Nc3ncc(Cl)cc3Cl)nc3ccccc32)cc1`, the inhibition was 89.5% (active).

For the compound `N/C(=N/O)c1cccn1Cc1ccccc1[N+](=O)[O-]`, the inhibition is -1.66% (inactive).

With `CC(=O)c1cccc(CN2CCC(CO)(Cc3ccccc3)CC2)c1`, the inhibition was 14% (inactive).

As to `COCC(C)n1c(SCc2ccc(C(=O)OC)o2)nc2ccccc2c1=O` (stereo not drawn), the inhibition was 89% (active).

`COc1ccc(OC)c(C(=O)c2ccc(C(=O)O)cc2)c1`: the inhibition is -2.29% (inactive).

On to `CCOc1ccc2nc(Nc3nc4ccc(NC(C)=O)cc4s3)sc2c1`, for which the inhibition was 72.1% (active).

In the case of `CCCCn1c(=S)[nH]c2ccccc2c1=O`, the inhibition is -2.23% (inactive).

With `O=C(c1cncc(Br)c1)N1CCN(c2ccc([N+](=O)[O-])cc2)CC1`, the inhibition is 57.2% (active).

On to `O=C(c1ccc(Cl)cc1)c1ccc(OCC(O)CN2CCCCC2)cc1` (stereo not drawn), for which the inhibition is 99.2% (active).

On to `NS(=O)(=O)c1ccc(NC(=S)NNC(=O)c2cccs2)cc1`, for which the inhibition was -4.08% (inactive).

Take `O=C(CCCN1C(=O)/C(=C/c2ccccc2)SC1=S)Nc1ccc(O)cc1`: the inhibition is 56.3% (active).

On to `CC(CC(=O)N1CCN(c2ccccc2)CC1)c1ccccc1` (stereo not drawn), for which the inhibition was -5.82% (inactive).

On to `Cn1cccc1/C=C1\SC(=O)N(CC(=O)Nc2ccc(F)cc2)C1=O`, for which the inhibition was -0.17% (inactive).

Consider `S=c1[nH]nc(CSCc2ccc(Cl)cc2Cl)n1-c1ccccc1`, for which the inhibition was 14.5% (inactive).

With `Cc1ccc(SCCC(=O)Nc2cc(C)on2)cc1`, the inhibition was -6.06% (inactive).

Consider `COc1cccc(CC(=O)N2CCCC(CCC(=O)N3CCN(c4ccccn4)CC3)C2)c1` (stereo not drawn), for which the inhibition was 8.58% (inactive).

Consider `CCN(CC(=O)NC(=O)NCc1ccccc1)Cc1nc2ccccc2c(=O)[nH]1`, for which the inhibition was -3.9% (inactive).

For `CC(=O)N1CCc2cc(Br)cc(S(=O)(=O)CCC(=O)Nc3c(C)n(C)n(-c4ccccc4)c3=O)c21`, the inhibition is -1.11% (inactive).

With `O=C(O)c1ccc(NC(=O)c2cn(-c3ccccc3)nc2-c2ccc(Cl)cc2)cc1`, the inhibition is -2.74% (inactive).

`c1ccc2c(c1)OCC(c1nn3cnnc3s1)O2` (stereo not drawn): the inhibition was -7.7% (inactive).

On to `O=C(NC(=S)Nc1ccc(S(=O)(=O)N2CCOCC2)cc1)c1ccccc1[N+](=O)[O-]`, for which the inhibition was 5.68% (inactive).

Take `O=C(Cc1cccc2ccccc12)Nc1ccc2oc(-c3ccccc3)nc2c1`: the inhibition is 40.6% (inactive).

For `COc1ccc(NC(=S)NC2CCS(=O)(=O)C2)cc1` (stereo not drawn), the inhibition was 6.02% (inactive).

As for `Fc1cccc(Cc2noc(CN3CCN(c4cnccn4)CC3)n2)c1`, the inhibition was -3.37% (inactive).

In the case of `Cc1cc([N+](=O)[O-])ccc1NC(=O)c1ccc(NC(=O)C(C)C)cc1`, the inhibition is -5.33% (inactive).

Consider `COc1cccc(NC(=O)NCc2ccc(F)cc2)c1`, for which the inhibition is 2.02% (inactive).

As to `O=C(Nc1ccc(S(=O)(=O)Nc2ncccn2)cc1)c1cncc(Br)c1`, the inhibition is -5.97% (inactive).

In the case of `CCOC(=O)Cc1csc(NC(=O)CSc2nc(C)cc(=O)[nH]2)n1`, the inhibition was -12.1% (inactive).

As to `COc1ccc(C(=O)N/N=c2\oc3ccccc3cc2C(N)=O)cc1`, the inhibition was 10.2% (inactive).

Take `Oc1cccc2ccc(/C=C/c3ccc(Br)s3)nc12`: the inhibition was -3.7% (inactive).

For the compound `Cc1cccc(N(C(=O)Cc2cccs2)C(C(=O)NC2CCCC2)c2ccsc2)c1` (stereo not drawn), the inhibition was 3.72% (inactive).

Turning to `O=C(CSc1ncnc2c1nnn2Cc1ccc(F)cc1)NC1CCCC1`, the inhibition was -6.62% (inactive).

For `COc1cc(/C=C/C(=O)OCC(=O)NC(=O)NCc2ccccc2)ccc1OCC#N`, the inhibition was -1.09% (inactive).

On to `Cc1nccc(-c2ccc(-n3c(C)ccc3C)cc2)n1`, for which the inhibition is 41.6% (inactive).

Consider `CN(C(=O)CSc1nc(C2CC2)nc2ccccc12)c1nc(-c2ccccc2)cs1`, for which the inhibition is 54.6% (active).

Take `O=C1CCC/C(=N\NC(=O)NC2CCCCC2)C1`: the inhibition is -1.59% (inactive).

On to `Cn1c(NN)nc2sc3c(c2c1=O)CCC3`, for which the inhibition is -2.23% (inactive).

For `CN1CCN(CC(=O)Nc2sc3c(c2C#N)CCC(C(C)(C)C)C3)CC1` (stereo not drawn), the inhibition is 100% (active).

As to `Cc1ccccc1NC(=O)c1nn(-c2ccc(F)c(F)c2)ccc1=O`, the inhibition is -0.26% (inactive).

For `CCOCCCNCc1cc(Br)ccc1OCC`, the inhibition was 13.3% (inactive).

For `COC(=O)C1=C(C)N(C)C(=S)NC1c1cc(OC)ccc1OC` (stereo not drawn), the inhibition is 3.3% (inactive).

With `Cc1nnc(N/N=C/C2CC=CCC2)[nH]c1=O` (stereo not drawn), the inhibition was -5.21% (inactive).

Regarding `Cc1cccc(N2CCC(NCc3c(C(=O)N4CCCCC4)nc4c(C)cccn34)CC2)c1`, the inhibition was 17.5% (inactive).

`CC(=O)C1=C(C)NC2=C(C(=O)CC(C)(C)C2)C1C` (stereo not drawn): the inhibition is -3.1% (inactive).

For `O=C(Nc1cccc(CCc2ccccn2)c1)c1ccc(Cl)cc1`, the inhibition is 2.49% (inactive).

For the compound `CCOc1ccc2nc(Cl)c(C3CC(c4ccccc4)=NN3C(=O)c3cccs3)cc2c1` (stereo not drawn), the inhibition was 66.5% (active).

`CN1CCC(=NNC(=O)CN(c2cccc(Cl)c2)S(C)(=O)=O)CC1`: the inhibition was -4.77% (inactive).

With `O=c1c2ccccc2c(-c2ccccc2)nn1-c1ccccn1`, the inhibition is -0.99% (inactive).

With `COc1ccc(F)c(-c2nc(CN3CCC(c4ccccc4)CC3)c(C)o2)c1`, the inhibition was 48.2% (inactive).

For the compound `O=C1CSC(c2cccc(F)c2)N1c1ccccc1F` (stereo not drawn), the inhibition was 1.64% (inactive).

For the compound `O=C(NC(Nc1nc2ccc([N+](=O)[O-])cc2s1)(C(F)(F)F)C(F)(F)F)c1ccccc1`, the inhibition was 100% (active).

`COc1cccc(-n2c(=O)c3c(C)c(C(=O)N(C)C)sc3n(CC(=O)NCCc3ccc(OC)c(OC)c3)c2=O)c1`: the inhibition was 2.17% (inactive).

Turning to `Cc1csc(NC(=O)CSc2ccc(-c3ccc(F)cc3)nn2)n1`, the inhibition is 7.99% (inactive).

With `Cc1ccc(/C=N/NC(=O)C2=NNC(c3ccccc3)(c3ccccc3)C2)c(O)c1`, the inhibition is 100% (active).

Regarding `CCOc1cc(N2CCOCC2)c(OCC)cc1NC(=O)c1cc(C)nc2ccccc12`, the inhibition was 6.2% (inactive).

For `CC(C)(C)NCCCOc1ccc(Cl)cc1C(C)(C)C`, the inhibition was 100% (active).

Consider `CSc1ccccc1NC(=O)CN(C)CC(=O)Nc1ccc(Cl)cc1[N+](=O)[O-]`, for which the inhibition was 12% (inactive).
